Laboratory results: the supplement of paper PMC6555819

What was measured:
Experiment in all cases: PBM binding z-score (relative to random genomic background probes); higher = stronger binding; sequences stand for … in GC…GCGATTGACAGCGTAGAATGAAGG
[1] = test system: RARb homodimer (NR concentration 270 nM)
How it was run: (§1)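 On custom Agilent 4×180K arrays, double-stranded probes with 34-nt variable regions carried direct-repeat seeds, single-nucleotide variants, half-site ablations or random human genomic background. Ligand-free nuclear receptor dimers were applied for 1 h, and binding was read with antibodies against each partner (one per run). Binding z-scores come from regression-normalized fluorescence, with the random background probes as reference.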

[2] = test system: RARg:RXRa (NR concentration 270 nM, RXRa partner concentration 90 nM)
How it was run: as §1

[3] = test system: RARg homodimer (NR concentration 270 nM)
How it was run: as §1

[4] = test system: RXRa DBDmut IVT, anti-RXR (DBD mutation: RXRa K156A/R161A, NR concentration 90 nM)
How it was run: as §1

[5] = test system: RXRa homodimer (NR concentration 180 nM)
How it was run: as §1

[6] = test system: THRa:RXRa (NR concentration 90 nM, RXRa partner concentration 90 nM)
How it was run: as §1

[7] = test system: THRa homodimer (NR concentration 90 nM)
How it was run: as §1

[8] = test system: VDR homodimer (NR concentration 270 nM)
How it was run: as §1

Sequence: ATCTCTATGTAAAGATAGTTCAGTGAATGCAAAT
- PBM binding z-score [1]: 0.692
- PBM binding z-score [2]: 0.486
- PBM binding z-score [3]: 0.571
- PBM binding z-score [4]: 0.0227
- PBM binding z-score [5]: 0.467
- PBM binding z-score [6]: 0.271
- PBM binding z-score [7]: -0.195
- PBM binding z-score [8]: 0.366

Sequence: AGAATGAGGTTACCAAAGATCAGGTAAACGCTTG
- PBM binding z-score [1]: 0.973
- PBM binding z-score [2]: 2.09
- PBM binding z-score [3]: 1.47
- PBM binding z-score [4]: 0.793
- PBM binding z-score [5]: 2.75
- PBM binding z-score [6]: 2.98
- PBM binding z-score [7]: 1.22
- PBM binding z-score [8]: 0.168

Sequence: AGAATGAGGGTATACGTAGATCAGGGAAGAAAGT
- PBM binding z-score [1]: 0.451
- PBM binding z-score [2]: 0.26
- PBM binding z-score [3]: 0.277
- PBM binding z-score [4]: 0.799
- PBM binding z-score [5]: 0.262
- PBM binding z-score [6]: 0.252
- PBM binding z-score [7]: 0.0652
- PBM binding z-score [8]: 0.45

Sequence: CCTACTGGGCCATTCAGAGGTCATTGAACATATG
- PBM binding z-score [1]: 4.05
- PBM binding z-score [2]: 4.74
- PBM binding z-score [3]: 3.46
- PBM binding z-score [4]: 1.03
- PBM binding z-score [5]: 4.17
- PBM binding z-score [6]: 3.33
- PBM binding z-score [7]: 1.65
- PBM binding z-score [8]: 4.01

Sequence: CGTCCAAGGTCAGCAGGTCATTGAAAGCGACGTG
- PBM binding z-score [1]: 5.08
- PBM binding z-score [2]: 6.83
- PBM binding z-score [3]: 6.69
- PBM binding z-score [4]: 2.59
- PBM binding z-score [5]: 6.04
- PBM binding z-score [6]: 4.26
- PBM binding z-score [7]: 2.98
- PBM binding z-score [8]: 2.36

Sequence: ACTTACGGGTCAAAGAGGTTATAGCACGCGTATA
- PBM binding z-score [1]: 3.42
- PBM binding z-score [2]: 5.32
- PBM binding z-score [3]: 4.72
- PBM binding z-score [4]: 2.54
- PBM binding z-score [5]: 6.31
- PBM binding z-score [6]: 3.45
- PBM binding z-score [7]: 0.218
- PBM binding z-score [8]: 3.59

Sequence: CGTCCAAGGTCAGCACGTCAGTGAAAGCGACGTG
- PBM binding z-score [1]: 4
- PBM binding z-score [2]: 5.13
- PBM binding z-score [3]: 5.75
- PBM binding z-score [4]: 2.51
- PBM binding z-score [5]: 3.83
- PBM binding z-score [6]: 3.43
- PBM binding z-score [7]: 1.9
- PBM binding z-score [8]: 0.904

Sequence: CCCGACAGGTGAGAAGGTAACTCAGCCTCGATTA
- PBM binding z-score [1]: 0.604
- PBM binding z-score [2]: 0.562
- PBM binding z-score [3]: 0.328
- PBM binding z-score [4]: -0.142
- PBM binding z-score [5]: 0.298
- PBM binding z-score [6]: 0.229
- PBM binding z-score [7]: 0.474
- PBM binding z-score [8]: -0.11

Sequence: AATACCGGGTCACTAGGCCAGAGTAGGTACGAAT
- PBM binding z-score [1]: 2.74
- PBM binding z-score [2]: 4.17
- PBM binding z-score [3]: 3.95
- PBM binding z-score [4]: 1.2
- PBM binding z-score [5]: 4.15
- PBM binding z-score [6]: 3.08
- PBM binding z-score [7]: 0.928
- PBM binding z-score [8]: 1.22

Sequence: CCGACTGGGGCATAAGGTTACCAGAAGCCAGCCC
- PBM binding z-score [1]: 1.99
- PBM binding z-score [2]: 1.86
- PBM binding z-score [3]: 1.08
- PBM binding z-score [4]: -0.501
- PBM binding z-score [5]: 1.26
- PBM binding z-score [6]: 2.28
- PBM binding z-score [7]: 1.23
- PBM binding z-score [8]: -0.301

Sequence: CTCGAAAGCTCGTGCTCAGGTGAGTATACCAAAC
- PBM binding z-score [1]: -0.48
- PBM binding z-score [2]: -0.629
- PBM binding z-score [3]: -0.592
- PBM binding z-score [4]: -0.295
- PBM binding z-score [5]: -0.748
- PBM binding z-score [6]: 0.472
- PBM binding z-score [7]: 0.274
- PBM binding z-score [8]: -0.591

Sequence: TCTTGTAGAGCAGCAGGTTAAGAAAGCTGGCCAA
- PBM binding z-score [1]: -0.584
- PBM binding z-score [2]: -0.394
- PBM binding z-score [3]: -0.758
- PBM binding z-score [4]: -0.623
- PBM binding z-score [5]: -0.14
- PBM binding z-score [6]: -0.0931
- PBM binding z-score [7]: -1.03
- PBM binding z-score [8]: -1.08

Sequence: CGAACTAGGTCAGAATAGGACAGTGAAGGATGAT
- PBM binding z-score [1]: 2.16
- PBM binding z-score [2]: 2.58
- PBM binding z-score [3]: 3.36
- PBM binding z-score [4]: 0.702
- PBM binding z-score [5]: 1.3
- PBM binding z-score [6]: 2.77
- PBM binding z-score [7]: 0.0202
- PBM binding z-score [8]: -0.245

Sequence: GCTGCCAGGTCAACTGATGGTCAGCTAAAGCTCG
- PBM binding z-score [1]: 3.58
- PBM binding z-score [2]: 5.49
- PBM binding z-score [3]: 5.38
- PBM binding z-score [4]: 1.94
- PBM binding z-score [5]: 3.81
- PBM binding z-score [6]: 3.68
- PBM binding z-score [7]: 2.18
- PBM binding z-score [8]: 0.679

Sequence: ACTATTAGTTGGCTTAGGGCAACCGATACGACGC
- PBM binding z-score [1]: 0.69
- PBM binding z-score [2]: 0.504
- PBM binding z-score [3]: 0.733
- PBM binding z-score [4]: 0.512
- PBM binding z-score [5]: 0.326
- PBM binding z-score [6]: 0.788
- PBM binding z-score [7]: 0.529
- PBM binding z-score [8]: 0.021

Sequence: GATACAGGGTCTAGGCCAGAGTACGCGTATTGAT
- PBM binding z-score [1]: -0.143
- PBM binding z-score [2]: 0.0579
- PBM binding z-score [3]: 0.175
- PBM binding z-score [4]: -0.382
- PBM binding z-score [5]: -0.304
- PBM binding z-score [6]: -0.508
- PBM binding z-score [7]: -0.824
- PBM binding z-score [8]: 0.154

Sequence: TCACATAGGTAATACAGGTGAAAGTCGGCATCTA
- PBM binding z-score [1]: 0.573
- PBM binding z-score [2]: 0.559
- PBM binding z-score [3]: 0.535
- PBM binding z-score [4]: 1.35
- PBM binding z-score [5]: 1.14
- PBM binding z-score [6]: 0.928
- PBM binding z-score [7]: -0.0751
- PBM binding z-score [8]: -0.296

Sequence: AATACAGGGTCATCGTAGGCCAGATTACGCACAG
- PBM binding z-score [1]: 3.54
- PBM binding z-score [2]: 5.85
- PBM binding z-score [3]: 4.96
- PBM binding z-score [4]: 3.82
- PBM binding z-score [5]: 6.58
- PBM binding z-score [6]: 4.42
- PBM binding z-score [7]: 1.56
- PBM binding z-score [8]: 3.35

Sequence: CCTAGTTGGTCAGGAGGTCACACAACGGATATGA
- PBM binding z-score [1]: 4.4
- PBM binding z-score [2]: 5.09
- PBM binding z-score [3]: 4.4
- PBM binding z-score [4]: 0.815
- PBM binding z-score [5]: 4.82
- PBM binding z-score [6]: 3.56
- PBM binding z-score [7]: 2.25
- PBM binding z-score [8]: 2.5

Sequence: TCTATTAGTTGATTCGGGCAACCGAAACAGCGGA
- PBM binding z-score [1]: 0.249
- PBM binding z-score [2]: 0.385
- PBM binding z-score [3]: 0.285
- PBM binding z-score [4]: 1.15
- PBM binding z-score [5]: 0.328
- PBM binding z-score [6]: 0.247
- PBM binding z-score [7]: 0.0848
- PBM binding z-score [8]: 0.228

Sequence: TGTCAAAGATCAAAGGTAACGTAAGTATCCACAC
- PBM binding z-score [1]: 0.261
- PBM binding z-score [2]: 1.26
- PBM binding z-score [3]: 0.761
- PBM binding z-score [4]: -0.668
- PBM binding z-score [5]: 2.36
- PBM binding z-score [6]: 1.54
- PBM binding z-score [7]: -0.401
- PBM binding z-score [8]: -0.267

Sequence: GCTGCTAGCTCAGGTTGGTCAGCTAACGGGTACG
- PBM binding z-score [1]: -0.467
- PBM binding z-score [2]: -0.618
- PBM binding z-score [3]: -0.751
- PBM binding z-score [4]: -0.375
- PBM binding z-score [5]: -1.02
- PBM binding z-score [6]: -0.615
- PBM binding z-score [7]: -0.751
- PBM binding z-score [8]: -0.32

Sequence: CCTCAAAGTTCAACTAAGGTAACGTAAAGCACGC
- PBM binding z-score [1]: 4.3
- PBM binding z-score [2]: 6.18
- PBM binding z-score [3]: 6.74
- PBM binding z-score [4]: 4.41
- PBM binding z-score [5]: 5.11
- PBM binding z-score [6]: 5.29
- PBM binding z-score [7]: 2.38
- PBM binding z-score [8]: 4.44

Sequence: CGTCCAAGGTCATAGGAAGTCAGTGAAGACAGAT
- PBM binding z-score [1]: 3.7
- PBM binding z-score [2]: 5.5
- PBM binding z-score [3]: 5.7
- PBM binding z-score [4]: 3.77
- PBM binding z-score [5]: 5.28
- PBM binding z-score [6]: 3.81
- PBM binding z-score [7]: 2.31
- PBM binding z-score [8]: 2.43

Sequence: CCAGACAGGTGAGAAGGTAACTCTGCCTCGATTA
- PBM binding z-score [1]: 0.53
- PBM binding z-score [2]: 0.418
- PBM binding z-score [3]: 0.366
- PBM binding z-score [4]: 0.11
- PBM binding z-score [5]: 0.281
- PBM binding z-score [6]: 0.348
- PBM binding z-score [7]: 0.0664
- PBM binding z-score [8]: -0.0879

Sequence: CGAACTTGGTCAGAACAGGACAGTGAAGGATGAT
- PBM binding z-score [1]: 0.311
- PBM binding z-score [2]: 0.432
- PBM binding z-score [3]: 0.829
- PBM binding z-score [4]: -0.105
- PBM binding z-score [5]: 0.172
- PBM binding z-score [6]: 1.09
- PBM binding z-score [7]: -0.102
- PBM binding z-score [8]: -0.116

Sequence: TCTGCTAGGTCAACGATGGTCATCTAATCTGCTA
- PBM binding z-score [1]: 3.5
- PBM binding z-score [2]: 4.05
- PBM binding z-score [3]: 4.69
- PBM binding z-score [4]: 1.07
- PBM binding z-score [5]: 2.9
- PBM binding z-score [6]: 3.45
- PBM binding z-score [7]: 0.805
- PBM binding z-score [8]: -0.118

Sequence: GGAACGACGGCATTCGAGTTGATAGCATGGCGAT
- PBM binding z-score [1]: -1.09
- PBM binding z-score [2]: -0.451
- PBM binding z-score [3]: -0.127
- PBM binding z-score [4]: -0.144
- PBM binding z-score [5]: -0.39
- PBM binding z-score [6]: -0.124
- PBM binding z-score [7]: -1.19
- PBM binding z-score [8]: -0.259
